Six1-Eya2 blk – blocks human Six1 binding to Eya2; Q15475+O00167; AlphaScreen GST-Six1/His-Eya2 binding, biochemical; active compounds read low; activity change, % (test concentration not listed); actives 0.56% (n = 360,000)
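Compounds are tested against tagged Six1 and Eya2 proteins bridged by glutathione donor and nickel acceptor beads; after a one-hour incubation at 37 °C without light, AlphaScreen emission is recorded.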
CtBP-E1A blk – blocks the CtBP interaction with E1A | AlphaScreen GST-E1A/His-CtBP binding, 1536-well; active compounds read low | actives 0.49% (n = 340,000) | activity change, % (concentration not given with the values) | AID 651724
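Homogeneous bead-based format: GST-tagged E1A captured on glutathione donor beads, His-tagged CtBP on nickel acceptor beads; compounds precede bead addition by 2 h at 37 °C.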
L3MBTL1 block – inhibitors of human L3MBTL1 | Q9Y468 | AlphaScreen L3MBTL1–H3K9me1 peptide binding | Potency, µM (titrated, usually from 57.1 µM), without a hit: at the highest dose activity, negative = inhibition, hits mostly inhibitors | actives 0.66% (n = 230,000); active means well fitted inhibition curve with a large enough effect; inconclusive means small, poorly fitted or top-dose-only effect; inactive means no such curve, though single readings can be large or run the other way; further: potency means the concentration at half of the fitted maximal effect; nearly all actives have a fitted effect of over 60% in size
Target sequence (Q9Y468 whole entry, looked up): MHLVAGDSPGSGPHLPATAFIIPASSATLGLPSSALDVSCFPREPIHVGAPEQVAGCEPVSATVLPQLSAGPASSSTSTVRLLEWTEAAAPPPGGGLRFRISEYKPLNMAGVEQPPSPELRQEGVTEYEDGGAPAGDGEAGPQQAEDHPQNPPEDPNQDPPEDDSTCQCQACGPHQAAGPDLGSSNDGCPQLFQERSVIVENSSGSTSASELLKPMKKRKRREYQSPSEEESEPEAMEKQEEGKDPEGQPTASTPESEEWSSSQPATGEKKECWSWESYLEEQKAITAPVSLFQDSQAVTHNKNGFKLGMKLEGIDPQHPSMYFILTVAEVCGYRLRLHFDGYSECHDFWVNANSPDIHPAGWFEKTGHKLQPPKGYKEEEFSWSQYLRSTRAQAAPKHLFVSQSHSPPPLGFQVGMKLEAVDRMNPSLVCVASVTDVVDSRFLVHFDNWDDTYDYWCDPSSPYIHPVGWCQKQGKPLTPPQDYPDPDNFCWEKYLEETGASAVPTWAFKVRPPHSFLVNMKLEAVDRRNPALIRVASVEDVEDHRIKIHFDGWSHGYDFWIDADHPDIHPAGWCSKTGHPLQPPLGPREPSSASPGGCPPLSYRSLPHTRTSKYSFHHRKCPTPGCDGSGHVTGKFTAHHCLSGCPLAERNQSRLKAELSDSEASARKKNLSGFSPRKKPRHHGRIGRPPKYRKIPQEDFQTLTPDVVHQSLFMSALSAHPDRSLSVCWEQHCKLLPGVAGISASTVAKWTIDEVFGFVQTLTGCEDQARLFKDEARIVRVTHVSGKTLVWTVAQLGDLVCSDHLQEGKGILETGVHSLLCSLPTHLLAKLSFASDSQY
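L3MBTL1 50 nM + b-AHA-H3(1-15)K9me1 75 nM, 30 min RT; compound added, 30 min RT; streptavidin donor/Ni-chelate acceptor beads 10 ug/mL each final, 30 min RT dark; AlphaScreen read.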
JMJD2E inh – inhibitors of human JMJD2E histone demethylase; B2RXH2; JMJD2E catalytic domain, FDH-coupled NADH fluorescence (FDH is formaldehyde dehydrogenase); Potency, µM (doses to about 57.1 µM), without a hit: top-dose activity change, negative = inhibition, most hits filed as inhibitors; actives 1.6% (n = 230,000); AID 2147; active means well fitted inhibition curve with a large enough effect, not every such curve was filed as active; inconclusive means small, poorly fitted or top-dose-only effect, or another doubt; inactive means no such curve, though single readings can be large or run the other way;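 further: potency means the concentration at half of the fitted maximal effect; 0% = wells with enzyme and -100% = buffer wells without enzyme; nearly all actives have a fitted effect of over 50% in size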
Numbers without * were called inactive; ? = inconclusive; nt = no result given; ! = not active in a repeat; [ ] = dose if it differs, or a comment. The full list was thinned out, with hits kept by preference. Unless noted, no stated cut-off is given here; in the data, active means activity change below about -65%; inconclusive means mostly about -30% to -63%; inactive means weaker than that. Unless noted, on the % scale 0 is the no-effect control and ±100 the full control effect.

SMILES	Six1-Eya2 blk	CtBP-E1A blk	L3MBTL1 block	JMJD2E inh
Oc1ccc2c(c1)C1CCCC1(N1CCOCC1)O2 (stereo not drawn)	7	6	32µM*	16µM*
O=C(CSc1n[nH]c(=O)[nH]c1=O)N/N=C/c1ccccc1O	-80*	-77*	2%	14µM*
CNCc1ccccc1Sc1ccc(O)c(O)c1	-2	-2	?	14µM*
COc1ccc(C=CC(=O)c2ccc(OC)c(OC)c2O)cc1OC	-2	4	nt	nt
O=[N+]([O-])c1ccc(N/N=C2\CC3CC=CC23)c([N+](=O)[O-])c1 (stereo not drawn)	-69*	-16	?	1%
S=c1[nH]nc(-c2ccccn2)n1/N=C/c1ccc(Br)s1	-77*	7	28µM*	-16%
COc1ccc(N=C2NC(=O)/C(=C\C=C\c3ccco3)S2)cc1	-21	-13	32µM*	?
Cc1ccsc1/C=N/Nc1nc(=O)[nH]nc1C	-83*	-94*	nt	-21%
CCN(CC)S(=O)(=O)c1ccc(N/N=C/c2ccc(O)cc2)nc1	-8	2	3%	?
C/C(=N\NC(=O)c1cc2ccccc2cc1O)c1ccc(C)o1	0	5	nt	nt
COC(=O)CCCC1=CC2=C(c3ccccc3)C(=O)C(C)(OC(=O)C3CCCC3)C(=O)C2=CN1C1CCCC1 (stereo not drawn)	-11	-18	nt	-12%
Clc1cc2cccnc2c2ncccc12	-67*	-96*	10µM*	nt
CCOC(=O)CNC(=O)C1CCCN(c2ncccn2)C1 (stereo not drawn)	-83*	?	-9%	?
Cc1ccc(-n2c(C)cc(/C=N/NC(N)=S)c2C)cc1	?	-20	-17%	-9%
O=S(=O)(c1ccc(Cl)cc1)N1CCN(Cc2ccc(O)c3ncccc23)CC1	-92*	2	?	25µM*
COc1cccc([C@@H]2Oc3ccc(OC)cc3[C@H](O)[C@H]2O)c1	nt	nt	nt	13%
O=C(NCc1cc(Br)cc(Br)c1OC(=O)c1ccccc1[N+](=O)[O-])c1ccccc1	-72*	?	-12%	-12%
O=C(O)CCNc1ccc(NCCC(=O)O)c2c1C(=O)c1ccccc1C2=O	-85*	nt	nt	nt
COc1cc(OC)cc(-c2c(C#Cc3ccsc3)c3cc(-c4cccc5[nH]ccc45)ccc3n2C)c1	-2	-1	6%	nt
COc1cc(-c2coc3cc(OC)c(OC)c(OC)c3c2=O)cc(OC)c1OC	nt	nt	nt	2%
O=C(C[C@@H]1C/C=C/CC[C@@H](Cc2ccc(F)cc2)C(=O)O[C@@H](c2ccccc2)CNC1=O)NCCO	1	nt	3%	nt
O=C(N/N=C/c1ccccc1)c1ccco1	2	8	0%	11%
CCCC(=O)NC(c1ccc(C(C)C)cc1)c1ccc2cccnc2c1O (stereo not drawn)	?	-65*	2%	nt
O=C(NCc1ccccc1)c1sc(=S)n2c1[nH]c(=O)c1ccccc12	-8	-5	0%	-3%
COc1cc(/C=N/NC(=O)CN(Cc2ccccc2)S(=O)(=O)c2ccc3c(c2)OCCO3)ccc1O	-82*	-14	-7%	-15%
SMILES	Six1-Eya2 blk	CtBP-E1A blk	L3MBTL1 block	JMJD2E inh
c1ccc(N2CCN(c3nc4ccccc4n4nnnc34)CC2)cc1	9	14	3.5µM*	?
C=C(CO)C1Cc2c(ccc3c(=O)c4c(oc23)COc2cc(OC)c(OC)cc2-4)O1 (stereo not drawn)	nt	nt	nt	-22%
CCCCc1nc2c(c3c1C[C@H](C)OC3)CN(C(=O)c1cc(I)ccc1F)CC2	nt	nt	nt	4%[11.4 µM]
Cc1ccc(/C=N/Nc2cn[nH]c(=O)n2)o1	?	-68*	2%	-7%
O=C(NC1CCCCC1)C(c1ccc(O)c(O)c1)N(C(=O)Cn1nnc2ccccc21)c1cccc(O)c1 (stereo not drawn)	-1	5	?	16µM*
CC(C)OC(=O)C(=O)NNc1ccccc1	3	9	-7%	-9%
Oc1cccc(/C=N/NC(=S)NCCN2CCOCC2)c1O	-69*	-94*	10µM*	25µM*
CN(C)S(=O)(=O)c1cccc(NC(=S)N/N=C/c2cc(Br)ccc2O)c1	-88*	-94*	10µM*	10µM*
CC1=C(C#N)C(=O)NC(=O)/C1=C\c1ccc(-c2ccc(C)cc2[N+](=O)[O-])o1	-6	-3	25µM*	?
COc1ccc(OC(C)C(=O)NC(C)c2ccccc2)cc1 (stereo not drawn)	21	nt	nt	nt
CCOC(=O)C1=C(C)N=C2c3ccccc3C(=O)C2C1c1ccc(C)cc1 (stereo not drawn)	-7	-13	18%	32µM*
C[C@@]12CCC=C[C@H]1[C@H](c1ccc(F)c(/C=C/c3ccccc3)c1)N(Cc1ccccc1)C2=O	-7	0	nt	?
COc1ccc(CCNC2CC(=O)N(CCc3ccccc3)C2=O)cc1 (stereo not drawn)	3	1	nt	7%
CCOc1ccc(NC(=O)CN(C)C(=O)C2CC(=O)N(c3cccc(SC)c3)C2)cc1OCC (stereo not drawn)	-65*	-72*	nt	nt
CNc1nc(NCc2ccc(C)cc2C)c2sccc2n1	7	-26	nt	nt
O=C(c1cc([N+](=O)[O-])ccc1Cl)N1c2ccccc2Sc2ccccc21	?	-10	-29%	2%
O=C(Nc1cccc(O)c1)c1cccc(S(=O)(=O)N2CCCC2)c1	-72*	?	nt	-1%
COCCNC(=O)C1(C)C=CCN1C(C)=O (stereo not drawn)	nt	nt	nt	-10%
O=C1NCCCC1C(=O)N/N=C/c1cc([N+](=O)[O-])ccc1O (stereo not drawn)	-69*	-96*	-8%	10µM*
CC(CCc1ccccc1)NC(=O)CCC(=O)N1CCC(C(=O)O)CC1 (stereo not drawn)	5	nt	6%[2.29 µM]	nt
Oc1cccc2ccc(Nc3ccccn3)nc12	-91*	-100*	?	?
COCCCNC(=O)/C(C#N)=C/c1c(N2CCN(C)CC2)nc2c(C)cccn2c1=O	-3	12	nt	nt

Compound activity (PubChem BioAssay)
